Calb FLC – C. albicans growth modulation with fluconazole; growth inhibition, % (test concentration not listed); C. albicans CaCi-2 (fluconazole-resistant clinical isolate) + fluconazole, Alamar Blue growth, 48 h; 0.57% of 300,000 active;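 active = growth inhibition above about 58% in most replicates, limit read from the data, passing the limit was not always enough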;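 also: all wells also contain fluconazole at 8 µg/ml as a sub-toxic cotreatment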
PHOSPHO1 inh – inhibitors of human PHOSPHO1 phosphatase. recombinant PHOSPHO1, absorbance phosphatase assay. inhibition, % at 13.3 µM. 1.1% of 290,000 active; in the data active = inhibition above about 60%
Efflux pump inh – antifungal efflux pump inhibition, Nile Red retention | S. cerevisiae Candida pump triplex | inhibition, % at 10 µM | 0.44% of 330,000 active | AID 485275;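 active = plate passing quality check with inhibition over a set limit, or well fluorescence over plate mean plus 4 SD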;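 also: Nile Red retained in pooled yeast measured as flow cytometry median fluorescence; higher means more Nile Red kept so more efflux inhibition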
H9c2 protect – protects H9c2 cardiomyocytes from peroxide injury | H2O2 injury protection, ATPLite, 2 h | protection from H2O2 cell death, % at 20 µM | 0.63% of 360,000 active;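 active = compounds giving at least 50% protection of heart cells from peroxide-induced death in the single-dose screen, raw or plate-pattern-corrected value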
KCC2 mod – KCC2 (human) Cl- transport modulation; Q9H2X9; KCC2 cells, thallium flux FluoZin-2 fluorescence; B-score of Tl+ flux slope (higher = more flux/activation; lower = inhibition) at 10 µM; 2.2% of 190,000 active;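 active = thallium flux slope and its plate-corrected score both differing from the plate sample mean at a set confidence after two filtering rounds, in either direction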;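 also: slope of fluorescence scaled to starting intensity during 10 to 20 s after thallium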
A number is an active result. Hits are enriched below; roughly 3.3% of the tested compounds scored in any of these assays.

`CCn1c(O)c(/C=N/N=C/c2ccccc2)c2ccc(C3=NNC(=O)CC3)cc21` gave Calb FLC inactive, PHOSPHO1 inh inactive, Efflux pump inh inactive, H9c2 protect 75.9 and KCC2 mod inactive.
Screening CCCCOC(=O)c1ccc(NC(=S)NC(=O)c2c(Cl)cnn2CC)cc1 returned Calb FLC inactive, PHOSPHO1 inh inactive, Efflux pump inh inactive, H9c2 protect inactive and KCC2 mod 23.
COc1ccccc1Nc1nnc(SCC(=O)N2CCCC2=O)s1 was read as Calb FLC inactive, PHOSPHO1 inh 61.3, Efflux pump inh inactive, H9c2 protect inactive and KCC2 mod inactive.
For COC(=O)c1ccccc1NC(=S)NC(=O)c1ccc(C)cc1 the results were Calb FLC inactive, PHOSPHO1 inh inactive, Efflux pump inh inactive, H9c2 protect inactive and KCC2 mod 11.
Screening CC(=O)c1ccc(CCCc2ccc(C(C)=O)cc2)cc1 returned H9c2 protect inactive.
O=C(Cn1c(-c2ccccc2)noc1=O)Nc1ccc(S(=O)(=O)N2CCOCC2)cc1 was read as Calb FLC inactive, PHOSPHO1 inh inactive, Efflux pump inh inactive, H9c2 protect inactive and KCC2 mod inactive.
Screening C#CCOCCOCCOCCNc1nc(N2CCN(C(=O)Cn3cc(CCCN=C(N)N)nn3)CC2)nc(N2CCN(C(=O)[C@H](CCCCN)n3cc(CCCC)nn3)CC2)n1 returned Efflux pump inh inactive and H9c2 protect inactive.
Screening COc1ccc(/C=C/C(=O)NC(=S)NNC(=O)Cc2cccs2)cc1OC returned Calb FLC inactive, PHOSPHO1 inh 98, Efflux pump inh inactive, H9c2 protect inactive and KCC2 mod inactive.
For COc1ccc(CCC(=O)OCc2csc(CC(=O)Nc3ccc(C)cc3)n2)cc1OC the results were Efflux pump inh 0.9 and H9c2 protect inactive.
O=C1C2Sc3[nH]c(=O)sc3C(c3cc([N+](=O)[O-])ccc3O)C2C(=O)N1c1ccccc1 (centres undefined) was read as Calb FLC inactive, PHOSPHO1 inh inactive, Efflux pump inh inactive, H9c2 protect inactive and KCC2 mod inactive.
Screening O=S(=O)(NCC(c1cccnc1)N1CCN(Cc2ccccc2)CC1)c1cc(F)ccc1F (centres undefined) returned Calb FLC inactive, PHOSPHO1 inh 71, Efflux pump inh inactive and H9c2 protect inactive.
O=C(O)CCCC(=O)N1CCOCCOCCOCCOCC1 was read as Calb FLC inactive, PHOSPHO1 inh inactive, Efflux pump inh inactive and H9c2 protect inactive.
`COc1ccc(-c2cc(=O)oc3c(C)c(O)c(CN(C)C)cc23)cc1` gave Calb FLC inactive, PHOSPHO1 inh inactive, Efflux pump inh inactive, H9c2 protect 70.1 and KCC2 mod inactive.
O=C(Nc1ccccc1)C1=C[C@H](c2ccc3c(c2)OCO3)C[C@H](OCc2ccc(CO)cc2)O1 was read as Calb FLC inactive, PHOSPHO1 inh inactive, H9c2 protect inactive and KCC2 mod inactive.
For COc1ccccc1CN(Cc1nc2ccccc2c(=O)[nH]1)S(=O)(=O)c1ccc2ccccc2c1 the results were Calb FLC inactive, PHOSPHO1 inh inactive, Efflux pump inh inactive, H9c2 protect 58.4 and KCC2 mod inactive.
Screening Cc1c(C(=O)NCC2COc3ccccc3O2)oc2ccc(S(=O)(=O)N3CCOCC3)cc12 (centres undefined) returned Calb FLC inactive, PHOSPHO1 inh inactive, Efflux pump inh inactive, H9c2 protect 60 and KCC2 mod inactive.
For O=C1NC2(CCCCCC2)N=C1c1ccc(F)cc1 the results were Calb FLC inactive, PHOSPHO1 inh inactive, Efflux pump inh inactive, H9c2 protect inactive and KCC2 mod inactive.
Cc1ccc(C)c(C(=O)CSc2n[nH]c(-c3ccncc3)n2)c1 was read as Calb FLC inactive, PHOSPHO1 inh 64, Efflux pump inh inactive and H9c2 protect inactive.
Screening COc1ccc(OC)c(NC(=O)COc2ccc3c(c2)CCC3)c1 returned Efflux pump inh inactive and H9c2 protect inactive.
For CCCC(=O)NC(c1ccc(C(C)C)cc1)c1ccc2cccnc2c1O (centres undefined) the results were Calb FLC 89, Efflux pump inh inactive and H9c2 protect inactive.
`COc1ccc(C(NC(C)=O)c2cc(Cl)c3cccnc3c2O)cc1` (centres undefined) gave Calb FLC inactive, PHOSPHO1 inh inactive, Efflux pump inh inactive and H9c2 protect inactive.
Screening CCCCNC(=O)c1cn(C)c2ccc(S(=O)(=O)N3CCCC3)cc2c1=O returned Calb FLC 85, PHOSPHO1 inh inactive, Efflux pump inh inactive and H9c2 protect inactive.
`CCN1CCN(c2ccc(S(=O)(=O)N3CCCCC3)cc2NC(=O)c2ccc(C)o2)CC1` gave Calb FLC inactive, Efflux pump inh inactive and H9c2 protect inactive.
`CS(=O)(=O)c1ncc(CO)n1Cc1ccccc1` gave Calb FLC inactive, PHOSPHO1 inh inactive, Efflux pump inh inactive, H9c2 protect inactive and KCC2 mod inactive.
C=CCNC(=O)c1cc2c(=O)n3ccccc3nc2s1 was read as Calb FLC inactive, PHOSPHO1 inh inactive, Efflux pump inh inactive and H9c2 protect inactive.
CCOC(=O)/C(C(N)=NCC(C)C)=C(/O)c1ccccc1 was read as Calb FLC inactive, PHOSPHO1 inh 61, Efflux pump inh inactive, H9c2 protect inactive and KCC2 mod inactive.
`Cn1cccc1/C=N/n1c(-c2ccc(Cl)cc2Cl)n[nH]c1=S` gave Calb FLC inactive, PHOSPHO1 inh 77, Efflux pump inh inactive and H9c2 protect inactive.
Screening COc1ccc2occ(C(=O)c3ccc(N)cc3)c2c1 returned Calb FLC inactive, PHOSPHO1 inh inactive, Efflux pump inh inactive and H9c2 protect inactive.
`Cc1cc(C)c(C#N)c(N2CCN(C(=O)C3COc4ccccc4O3)CC2)n1` (centres undefined) gave Efflux pump inh inactive and H9c2 protect inactive.
Cc1cc(=O)oc2cc(OCC(=O)N3CC[C@@]4(O)CCCC[C@H]4C3)ccc12 was read as Calb FLC inactive, PHOSPHO1 inh inactive, Efflux pump inh inactive and H9c2 protect inactive.
Cc1cc(C)cc(N(CCC#N)C(=O)COC(=O)CN2C(=O)NC(C)(C)C2=O)c1 was read as Calb FLC inactive, Efflux pump inh inactive and H9c2 protect inactive.
For O=C(C1CC1)N1CCN(c2ccc(O)cc2)CC1 the results were Calb FLC inactive, PHOSPHO1 inh inactive, Efflux pump inh inactive and H9c2 protect inactive.
For COc1cc(/C=N/NC(=O)c2ccc(CSc3nc4ccccc4[nH]3)cc2)ccc1O the results were Calb FLC inactive, PHOSPHO1 inh inactive, Efflux pump inh inactive, H9c2 protect 52 and KCC2 mod inactive.
Screening O=S(=O)(Nc1cccc(C(F)(F)F)c1)c1cccnc1 returned Calb FLC inactive, PHOSPHO1 inh inactive, Efflux pump inh inactive, H9c2 protect inactive and KCC2 mod inactive.
`O=C(c1cccc(Cl)c1)N1CCN(c2ccccn2)CC1` gave Calb FLC inactive, PHOSPHO1 inh inactive, Efflux pump inh inactive and H9c2 protect inactive.
`COc1ccc(C(CC(=O)Nc2ccccn2)N2Cc3ccccc3C2=O)cc1OC` (centres undefined) gave Calb FLC inactive, PHOSPHO1 inh inactive, Efflux pump inh inactive and H9c2 protect inactive.
O=C(CSc1nnc(-c2ccco2)n1Cc1ccccc1)OC1CCCCC1 was read as Calb FLC 97, PHOSPHO1 inh inactive, Efflux pump inh inactive, H9c2 protect inactive and KCC2 mod inactive.
For COC(=O)c1sccc1NC(=O)c1ccc(C)cc1 the results were Calb FLC inactive, Efflux pump inh inactive and H9c2 protect inactive.

High-throughput results from PubChem.
